According to PubChem BioAssay AID504684 (Southern Research Specialized Biocontainment Screening …, 2011):
Results with a measured potency or affinity are listed apart. Active and inactive are the calls of the source. The rule behind the calls is not given here.

Experiment: Vero cell cytotoxicity, cytotoxicity control for M. tuberculosis inhibitor project, purified and synthesized samples, set 3 (AID 504684)
Conditions: series mostly up to 100 µM; viability: at the top concentration

Compound	viability
O=C(CSc1ncccn1)NC1CCCCC1	80.4% (inactive)
O=C(CSc1ccccn1)NC1CCCCC1	80.4% (inactive)
COc1cc(NC(=O)C/C(C)=N/NC(=O)c2ccccn2)c(OC)cc1Cl	98.9% (inactive)
Cc1cc(=O)[nH]c(=S)[nH]1	94.2% (inactive)
O=C(CSc1nc(O)cc(=O)[nH]1)Nc1ccccc1	91.6% (inactive)
Cc1c[nH]c(=S)[nH]c1=O	80.5% (inactive)
COC(=O)C(C)Oc1ccc(-c2nccc(-c3ccccn3)n2)cc1 (stereo not drawn)	82% (inactive)
Cc1nc(SCC(N)=O)[nH]c(=O)c1C	93.2% (inactive)
CCOC(=O)CSc1nc(C)c(C)c(=O)[nH]1	100% (inactive)
CCOC(=O)COc1ccc(/C=C2\NC(=S)N(CC)C2=O)cc1	86.3% (inactive)
COC(=O)C(C)Oc1ccc(Cc2ncc(C(F)(F)F)cc2Cl)cc1 (stereo not drawn)	83.6% (inactive)
CC(=NCc1ccc2c(c1)OCO2)C1=C(O)c2ccccc2C1=O	89.5% (inactive)
Cc1cc(=O)[nH]c(SCC(=O)Nc2ccccc2)n1	87.8% (inactive)
CC[N+](C)(CC)CCCCOc1ccc2c(c1)C(=O)c1cc(OCCCC[N+](C)(CC)CC)ccc1-2	87.1% (inactive)
CCOC(=O)COn1c2c(c3c4no[n+]([O-])c4ccc31)CCCC2	93.2% (inactive)
Cc1[nH]c(=S)[nH]c(=O)c1C	92.6% (inactive)
COC(=O)C1CC(=O)N(c2ccc(OCc3ccccc3Cl)cc2)C1 (stereo not drawn)	79.3% (inactive)
CCOC1OC(=O)C(Cl)=C1Nc1ccccc1C (stereo not drawn)	85% (inactive)
Cc1nc(SCC(=O)NC2CCCCC2)[nH]c(=O)c1C	84.1% (inactive)
O=C(CSc1nc2ccccc2c(=O)[nH]1)NC1CCCCC1	94% (inactive)
O=C(CSc1nccc(=O)[nH]1)Nc1ccc(N2CCOCC2)cc1	103% (inactive)
CCSc1nc(C)c(C)c(=O)[nH]1	101% (inactive)
Cc1ccc(NC(=O)COC(=O)CCc2c[nH]c3ccccc23)cc1[N+](=O)[O-]	79.8% (inactive)
